The source of these data is PubChem BioAssay.

Experiment [1] can be described thus: yeast TOR pathway RPL19A-GFP modulators, primary screen, cell-based, S. cerevisiae, multiplex flow cytometry (AID 1862; in the data active means percent of DMSO control GFP below about 86%;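 further: lower values mimic rapamycin by blocking the RPL19A rise seen in DMSO cells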). The conditions noted are these: S. cerevisiae RPL19A-GFP strain, flow cytometry fluorescence, 3 h; at 10 µM; stronger effect = lower value. On the technique in general: In flow cytometry, cells or beads pass a laser one at a time.
Experiment [2] is described as follows: modulators of MEP2-GFP levels in yeast, primary screen, S. cerevisiae, multiplex flow cytometry (AID 1867;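 active means GFP response, as percent of the DMSO control, above the screen-wide mean plus 3 SD, about 139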;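 further: median GFP channel fluorescence of barcode-gated MEP2-GFP cells measured by flow cytometry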). As to conditions: S. cerevisiae MEP2-GFP strain, 3 h, at 10 µM, stronger effect = higher value, 100% means same as DMSO wells.
A short description of experiment [3]: modulators of CIT2-GFP expression in yeast, primary screen, S. cerevisiae, GFP fusion, multiplex flow cytometry (AID 1870;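 active means percent response above a set limit, the screen-wide mean plus 3 SD, cut at about 130% in these data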;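 further: barcoded CIT2-GFP strain pooled with four other GFP strains with rapamycin as positive control; median GFP fluorescence per well over plate mean of DMSO wells so 100% = DMSO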). As to conditions: 3 h, at 10 µM, stronger effect = higher value.
A short description of experiment [4]: modulators of LAP4-GFP expression in yeast, primary screen, S. cerevisiae, multiplex flow cytometry (AID 1873;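 active means GFP signal, as percent of the solvent control, above the screen mean plus 3 SD, about 149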). As to conditions: 3 h, at 10 µM, stronger effect = higher value.
The nature of experiment [5]: modulators of AGP1-GFP expression in yeast TOR pathway, primary screen, cell-based, multiplex flow cytometry, S. cerevisiae (AID 1887;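 active means GFP signal above the screen-wide mean plus 3 SD, that is over about 124.5% of the solvent control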;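 further: AGP1-GFP fusion strain of S. cerevisiae within a five-strain barcoded multiplex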). The conditions noted are these: 3 h, at 10 µM, stronger effect = higher value.
Experiment [6] in a line: inhibitors of CD8+ T cell-vesicle binding, pilot screen, LFA-1/ICAM-1 modulator project, MLPCN validation set, flow cytometry (AID 2523;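 active means response below a set limit, under 55% cells CD8-positive and vesicle-bound, and CD8 cells' 90th-percentile brightness under 279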;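 on vesicle binding response: mean PE anti-B7-1 fluorescence of CD8+ cells relative to row control; 100% = QL9-loaded vesicles with DMSO vehicle in the same plate row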). The conditions noted are these: 2C mouse CD8+ T cells, at 7 µM, stronger effect = lower value; double positive events: measured here: CD8+/vesicle+ event percentage.
Experiment [7] deals with Integrin beta-1 (Homo sapiens) + Integrin alpha-4 (Homo sapiens) (UniProt P13612+P05556). The experiment is described as follows: inhibition of HUTS-21 binding to VLA-4, pilot screen, VLA-4 allosteric modulator project, U937 cells, HUTS-21 mAb, flow cytometry, validation set (AID 2674;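 active means inhibition above 50%, about 3 SD of the validation set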;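 further: antibody binding induced by the VLA-4 ligand LDV present at three times its Kd; 0% = LDV ligand with antibody and no compound and 100% = antibody without LDV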). The conditions noted are these: HUTS-21 LIBS mAb binding, at 6.7 µM, stronger effect = higher value, binding induced by LDV ligand.

Experiment [8] can be described thus: superoxide lowering in aged yeast cells, pilot screen, validation compound set (AID 2706;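 active means superoxide response below 65% of plate, a cut near 3 SD across the whole screen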;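 further: yeast exposed to compound for one week at 30 degrees C before staining; 100% = mean of all compound wells on the same plate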). The conditions noted are these: S. cerevisiae aging, superoxide DHE fluorescence; at 10 µM; stronger effect = lower value.
Experiment [9] has as its target Beta-adrenergic receptor kinase 1 (Homo sapiens) (UniProt P25098). The experiment is described as follows: GRK2 binders displacing RNA aptamer, biochemical, validation, human GRK2, bead flow cytometry (AID 488806;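 active means aptamer binding inhibition above 30%, about 3 SD of noise from non-fluorescent compounds; inactive means inhibition at or below 30%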). The conditions noted are these: bead-bound GRK2, FAM-aptamer displacement, at 10 µM, stronger effect = higher value.
For experiment [10], the target named is Beta-2 adrenergic receptor (Homo sapiens) (UniProt P07550). The experiment is described as follows: beta2AR agonists driving receptor internalization, pilot screen, cell-based, FAP fluorogen, flow cytometry, validation set (AID 504459;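 active means percent response above 42, roughly 3 SD of non-fluorescent test compounds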;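 further: agonist-driven loss of surface beta2AR via internalization measured by FAP dye flow cytometry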). As to conditions: Am2.2-beta2AR cells, FAP surface receptor flow cytometry; at 10 µM; stronger effect = higher value.
The target in experiment [11] is AP-2 complex subunit beta (Homo sapiens) (UniProt P63010). In words: inhibitors of arrestin peptide binding to AP2, pilot screen, biochemical, validation set, GST-AP2 beads, flow cytometry (AID 504541;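 active means inhibition above 54%, about 3 SD of non-fluorescent compounds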;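 further: AP2 carries R879A mutation and is captured from E. coli lysate; bead-bound FITC arrestin peptide fluorescence measuring arrestin peptide binding to AP2; 0% = DMSO wells and 100% = excess unlabeled arrestin peptide control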). As to conditions: FITC arrestin peptide, at 10 µM, stronger effect = higher value, AP2 beta2 appendage fragment, R879A mutant.
Experiment [12] can be described thus: yeast V-ATPase proton transport modulators, S. cerevisiae, pHLuorin, HTS validation (AID 504600; in the data active means response above about 15%;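 further: plate controls were DMSO for no effect and reference compound for full effect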). The conditions noted are these: S. cerevisiae pHLuorin cytosolic pH, at 10 µM, stronger effect = higher value.
Experiment [13] relates to anti-desmoglein-3 scFv antibody binding to human DSG3. The experiment is described as follows: inhibitors of anti-DSG3 scFv binding to DSG3, pilot screen, biochemical, validation compound set, bead-based, flow cytometry (AID 588368;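 active means binding below the plate cutoff, the plate median minus 3 SD, with a reading above zero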;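 further: signal is the median channel fluorescence of bead-bound GFP antibody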). The conditions noted are these: Protein G beads, DSG3-Fc, scFv-GFP binding, at 10 µM, stronger effect = lower value.
Experiment [14] in a line: inhibitors of fungal efflux pumps CDR1, CDR2, MDR1, pilot screen, validation compound set, multiplex, phenotypic (AID 588506;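 active means efflux inhibition above 0.42, the validation set average plus 4 SD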;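 further: Nile Red retained in cells so higher fluorescence means more efflux inhibition; 0 = negative control wells and 1 = enniatin B 25 µM full block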). As to conditions: S. cerevisiae pump-expressing triplex, Nile Red efflux flow cytometry; at 10 µM; stronger effect = higher value; the pumps come from Candida albicans.
For experiment [15], the target named is ATP-binding cassette sub-family B member 6 (Homo sapiens) (UniProt Q9NP58). In words: ABCB6 transporter inhibitors, pilot screen, K562-ABCB6 cells, flow cytometry, validation set (AID 588550;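 active means inhibition above the screen-wide mean plus 3 SD, about 51%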;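 further: 0% = DMSO wells and 100% = benzethonium chloride 70 µM positive control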). The conditions noted are these: K562-ABCB6 porphyrin accumulation, 1 h, at 10 µM, stronger effect = higher value.
Experiment [16] in a line: promoters of myeloid differentiation in arrested cells, primary screen, cell-based, GFP/MAC1 double positive, flow cytometry, validation set (AID 588685).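 Further: compound exposure lasts four days before antibody staining and flow analysis; 0% = DMSO wells and 100% = 5 µM fulvestrant positive control.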 The conditions noted are these: ER-HoxA9 marrow cells, stronger effect = higher value, normalized: vehicle 0, fulvestrant 100.

Records with an inconclusive call do not appear. Activity calls are given as the source filed them.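 How the source made its calls, unless noted: active means differentiation response of at least 50%, scaled between solvent and reference control, from cells with both markers; inactive means the rest.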

Sequence of ATP-binding cassette sub-family B member 6 (Homo sapiens) (Q9NP58 whole entry, looked up): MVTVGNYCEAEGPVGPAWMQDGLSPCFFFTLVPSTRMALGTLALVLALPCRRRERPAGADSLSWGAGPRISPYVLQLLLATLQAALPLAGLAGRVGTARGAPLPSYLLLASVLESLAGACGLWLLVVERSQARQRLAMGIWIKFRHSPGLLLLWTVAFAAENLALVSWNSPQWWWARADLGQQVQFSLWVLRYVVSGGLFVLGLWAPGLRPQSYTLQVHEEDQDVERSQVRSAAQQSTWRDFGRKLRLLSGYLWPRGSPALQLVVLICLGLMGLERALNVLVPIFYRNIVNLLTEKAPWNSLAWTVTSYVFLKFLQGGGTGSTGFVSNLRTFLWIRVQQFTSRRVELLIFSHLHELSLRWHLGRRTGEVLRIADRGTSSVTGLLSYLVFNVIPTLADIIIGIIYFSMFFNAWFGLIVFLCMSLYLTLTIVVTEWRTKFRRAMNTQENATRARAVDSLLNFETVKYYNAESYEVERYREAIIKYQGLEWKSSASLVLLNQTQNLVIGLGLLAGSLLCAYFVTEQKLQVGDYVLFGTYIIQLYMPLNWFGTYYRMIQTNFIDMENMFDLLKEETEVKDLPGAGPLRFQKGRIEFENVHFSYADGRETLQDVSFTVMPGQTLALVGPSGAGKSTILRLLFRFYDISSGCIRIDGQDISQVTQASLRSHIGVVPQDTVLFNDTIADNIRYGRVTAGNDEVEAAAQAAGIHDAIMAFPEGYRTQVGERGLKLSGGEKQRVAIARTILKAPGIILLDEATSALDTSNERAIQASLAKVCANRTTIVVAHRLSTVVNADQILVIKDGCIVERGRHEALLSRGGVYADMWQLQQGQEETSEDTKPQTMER
Sequence of AP-2 complex subunit beta (Homo sapiens) (P63010 whole entry, looked up, the tested form may be a part, one chain of several): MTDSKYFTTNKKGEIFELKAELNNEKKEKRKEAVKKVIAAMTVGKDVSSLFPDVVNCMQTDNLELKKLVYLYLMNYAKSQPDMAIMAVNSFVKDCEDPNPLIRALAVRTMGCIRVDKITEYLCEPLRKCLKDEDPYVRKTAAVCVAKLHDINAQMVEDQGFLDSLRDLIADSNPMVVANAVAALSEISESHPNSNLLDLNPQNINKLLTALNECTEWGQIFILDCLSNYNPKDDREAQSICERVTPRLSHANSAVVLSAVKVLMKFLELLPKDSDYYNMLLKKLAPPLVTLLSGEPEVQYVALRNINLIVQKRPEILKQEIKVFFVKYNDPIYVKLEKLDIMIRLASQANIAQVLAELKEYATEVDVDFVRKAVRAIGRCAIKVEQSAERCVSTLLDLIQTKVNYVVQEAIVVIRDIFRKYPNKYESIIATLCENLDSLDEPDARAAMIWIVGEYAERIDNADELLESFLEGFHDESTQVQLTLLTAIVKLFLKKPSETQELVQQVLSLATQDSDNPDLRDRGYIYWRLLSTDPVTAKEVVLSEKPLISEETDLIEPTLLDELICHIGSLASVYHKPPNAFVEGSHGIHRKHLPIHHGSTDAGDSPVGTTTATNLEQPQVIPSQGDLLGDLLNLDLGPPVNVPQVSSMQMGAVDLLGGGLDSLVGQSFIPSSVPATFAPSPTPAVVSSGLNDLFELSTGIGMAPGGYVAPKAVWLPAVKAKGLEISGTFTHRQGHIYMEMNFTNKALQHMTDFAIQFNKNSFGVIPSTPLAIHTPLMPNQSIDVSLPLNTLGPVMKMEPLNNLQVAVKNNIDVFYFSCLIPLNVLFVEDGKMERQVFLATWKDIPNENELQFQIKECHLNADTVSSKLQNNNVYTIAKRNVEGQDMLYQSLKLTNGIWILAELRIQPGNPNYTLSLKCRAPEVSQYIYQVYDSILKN
Sequence of Beta-adrenergic receptor kinase 1 (Homo sapiens) (P25098 whole entry, looked up): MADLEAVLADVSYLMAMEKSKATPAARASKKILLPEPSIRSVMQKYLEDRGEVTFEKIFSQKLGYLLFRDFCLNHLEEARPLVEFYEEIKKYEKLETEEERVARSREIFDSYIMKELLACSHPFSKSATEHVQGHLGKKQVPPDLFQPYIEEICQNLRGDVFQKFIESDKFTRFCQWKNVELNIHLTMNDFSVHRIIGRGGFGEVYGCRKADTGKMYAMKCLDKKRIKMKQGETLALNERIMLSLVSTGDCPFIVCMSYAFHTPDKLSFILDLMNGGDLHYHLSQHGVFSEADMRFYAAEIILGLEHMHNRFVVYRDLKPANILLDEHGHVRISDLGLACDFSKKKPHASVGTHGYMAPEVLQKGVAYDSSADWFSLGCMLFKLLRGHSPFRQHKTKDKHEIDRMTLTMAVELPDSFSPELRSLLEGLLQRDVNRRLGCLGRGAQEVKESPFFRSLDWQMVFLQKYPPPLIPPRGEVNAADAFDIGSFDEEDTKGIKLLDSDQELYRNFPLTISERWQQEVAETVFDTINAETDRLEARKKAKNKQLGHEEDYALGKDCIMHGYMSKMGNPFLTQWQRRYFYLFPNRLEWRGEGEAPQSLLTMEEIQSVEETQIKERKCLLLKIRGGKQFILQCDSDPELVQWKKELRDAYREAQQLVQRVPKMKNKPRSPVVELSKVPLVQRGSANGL
Sequence of Beta-2 adrenergic receptor (Homo sapiens) (P07550 whole entry, looked up): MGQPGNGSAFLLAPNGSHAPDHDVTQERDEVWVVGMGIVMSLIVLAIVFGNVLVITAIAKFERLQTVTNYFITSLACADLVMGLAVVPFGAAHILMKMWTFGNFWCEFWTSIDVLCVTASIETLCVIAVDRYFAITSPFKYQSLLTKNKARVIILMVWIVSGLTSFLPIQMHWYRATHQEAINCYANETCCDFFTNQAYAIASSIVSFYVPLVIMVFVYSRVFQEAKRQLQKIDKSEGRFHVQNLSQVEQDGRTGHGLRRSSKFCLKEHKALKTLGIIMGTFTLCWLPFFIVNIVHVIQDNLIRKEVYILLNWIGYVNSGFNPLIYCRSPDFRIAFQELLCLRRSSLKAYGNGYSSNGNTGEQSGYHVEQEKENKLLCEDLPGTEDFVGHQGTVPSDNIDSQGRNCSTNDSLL
Sequence of Integrin beta-1 (Homo sapiens) + Integrin alpha-4 (Homo sapiens) (P05556 whole entry, looked up): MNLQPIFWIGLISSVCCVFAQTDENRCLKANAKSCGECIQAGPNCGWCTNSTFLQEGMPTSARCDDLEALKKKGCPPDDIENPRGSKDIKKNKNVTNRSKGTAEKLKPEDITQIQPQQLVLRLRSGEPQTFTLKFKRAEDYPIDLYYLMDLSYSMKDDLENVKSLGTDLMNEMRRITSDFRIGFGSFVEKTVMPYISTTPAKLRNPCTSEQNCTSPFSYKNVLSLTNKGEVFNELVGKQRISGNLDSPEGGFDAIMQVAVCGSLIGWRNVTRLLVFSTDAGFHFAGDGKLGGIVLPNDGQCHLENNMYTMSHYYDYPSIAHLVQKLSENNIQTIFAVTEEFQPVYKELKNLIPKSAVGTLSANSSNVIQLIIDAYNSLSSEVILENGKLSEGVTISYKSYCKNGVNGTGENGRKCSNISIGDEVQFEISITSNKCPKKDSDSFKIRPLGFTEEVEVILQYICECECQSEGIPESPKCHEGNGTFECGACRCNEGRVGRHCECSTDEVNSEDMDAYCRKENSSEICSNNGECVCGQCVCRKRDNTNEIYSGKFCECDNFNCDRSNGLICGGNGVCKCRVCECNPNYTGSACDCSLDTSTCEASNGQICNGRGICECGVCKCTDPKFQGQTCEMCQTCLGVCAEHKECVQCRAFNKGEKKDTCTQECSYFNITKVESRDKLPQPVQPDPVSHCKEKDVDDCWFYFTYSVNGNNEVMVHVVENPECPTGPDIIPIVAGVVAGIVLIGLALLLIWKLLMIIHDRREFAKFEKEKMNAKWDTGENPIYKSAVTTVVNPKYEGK
Sequence of Integrin beta-1 (Homo sapiens) + Integrin alpha-4 (Homo sapiens) (P13612 whole entry, looked up): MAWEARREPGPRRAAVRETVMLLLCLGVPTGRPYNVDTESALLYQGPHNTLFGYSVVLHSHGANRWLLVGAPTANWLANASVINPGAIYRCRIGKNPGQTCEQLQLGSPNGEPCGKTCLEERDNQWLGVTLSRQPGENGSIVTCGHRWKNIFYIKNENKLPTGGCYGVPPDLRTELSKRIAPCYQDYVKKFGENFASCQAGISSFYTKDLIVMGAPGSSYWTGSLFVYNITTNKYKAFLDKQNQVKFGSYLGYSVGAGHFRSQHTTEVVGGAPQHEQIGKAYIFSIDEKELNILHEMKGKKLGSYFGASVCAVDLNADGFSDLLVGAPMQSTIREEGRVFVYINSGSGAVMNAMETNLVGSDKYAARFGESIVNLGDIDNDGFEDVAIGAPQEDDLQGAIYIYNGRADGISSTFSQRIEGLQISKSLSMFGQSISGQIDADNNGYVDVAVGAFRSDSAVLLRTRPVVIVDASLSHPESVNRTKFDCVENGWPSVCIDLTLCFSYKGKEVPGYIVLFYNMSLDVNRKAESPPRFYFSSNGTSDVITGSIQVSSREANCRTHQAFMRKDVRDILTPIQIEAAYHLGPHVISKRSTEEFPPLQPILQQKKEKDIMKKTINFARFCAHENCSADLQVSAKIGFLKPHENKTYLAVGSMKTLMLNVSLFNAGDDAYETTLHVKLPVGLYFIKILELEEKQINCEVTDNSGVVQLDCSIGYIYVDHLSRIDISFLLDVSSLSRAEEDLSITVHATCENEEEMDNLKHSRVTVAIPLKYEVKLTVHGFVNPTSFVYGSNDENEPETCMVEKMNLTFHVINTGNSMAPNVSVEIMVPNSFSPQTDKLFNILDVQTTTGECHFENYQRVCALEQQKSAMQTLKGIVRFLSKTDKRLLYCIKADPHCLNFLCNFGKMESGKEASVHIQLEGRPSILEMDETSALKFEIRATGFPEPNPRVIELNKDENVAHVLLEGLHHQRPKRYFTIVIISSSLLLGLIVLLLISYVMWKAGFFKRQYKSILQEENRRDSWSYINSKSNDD

For orientation: inhibition means the change of the read-out against control, counted positive when it falls. Take `c1cc(-c2ccncc2)ccn1`: the percent of DMSO control GFP in [1] is 99.7% (inactive). The GFP response vs DMSO in experiment [2] is 95.2% (inactive); in experiment [4] it was 108% (inactive). In addition, the percent response of DMSO control in [3] is 106% (inactive). Besides, in experiment [5], the GFP response, % of DMSO is 105% (inactive). The compound further registered a double positive events in experiment [6] of 58.3%. In [6], the vesicle binding response is 239% (inactive). In addition, the inhibition in experiment [7] was 0.94% (inactive); in experiment [11], 23.8% (inactive); in experiment [15] it was 4% (inactive). Further, the superoxide response (% of plate) in experiment [8] is 117% (inactive). Further, the aptamer binding inhibition in experiment [9] is 4% (inactive). Besides, the figures for the response in [10] and in [12] were 8.34% (inactive) and -5.09% (inactive), respectively. Also, the binding (% of control) in experiment [13] was 101% (inactive). Moreover, the efflux inhibition (fraction of control) in [14] is -0.28 (inactive). In addition, in [16], the differentiation response is 79.2% (active).
As to `O=C(CS(=O)(=O)c1ccccc1)c1ccc2c(c1)OCCO2`, the percent of DMSO control GFP in experiment [1] was 99.7% (inactive). Moreover, the GFP response vs DMSO in experiment [2] is 103% (inactive); in experiment [4], 112% (inactive). Further, in experiment [3], the percent response of DMSO control is 100% (inactive). In addition, the GFP response, % of DMSO in experiment [5] is 113% (inactive). The double positive events in experiment [6] turned out to be 57.1%. Also, the vesicle binding response in experiment [6] was 194% (inactive). The inhibition in [7] is -9.63% (inactive); in experiment [11], -15.5% (inactive); in experiment [15], 5% (inactive). Further, the superoxide response (% of plate) in experiment [8] was 98.2% (inactive). For the same compound, the aptamer binding inhibition in experiment [9] is 4% (inactive). The response in experiment [10] is -29.9% (inactive); in experiment [12], -0.24% (inactive). For the same compound, the binding (% of control) in experiment [13] was 103% (inactive). The efflux inhibition (fraction of control) in [14] is 0.12 (inactive). Also, the differentiation response in experiment [16] was -1.05% (inactive).
For the compound `COc1cc2c(cc1OC)C1(CCCC1)CNC2c1cccc([N+](=O)[O-])c1` (stereo not given), the percent of DMSO control GFP in [1] is 99.3% (inactive). In addition, the GFP response vs DMSO in [2] was 103% (inactive); in experiment [4], 109% (inactive). Moreover, the percent response of DMSO control in experiment [3] was 95.8% (inactive). Besides, the GFP response, % of DMSO in experiment [5] is 92.8% (inactive). Besides, the double positive events in experiment [6] came to 54.7%. The vesicle binding response in experiment [6] is 235% (inactive). Further, the figures for the inhibition in [7], in experiment [11] and in experiment [15] were -57.8% (inactive), -2.35% (inactive) and 4% (inactive), respectively. Also, the superoxide response (% of plate) in experiment [8] is 99.7% (inactive). In addition, in [9], the aptamer binding inhibition is -2% (inactive). The response in experiment [10] is 23.6% (inactive); in experiment [12], 35.2% (active). The binding (% of control) in [13] was 99.1% (inactive). Further, the efflux inhibition (fraction of control) in experiment [14] is 0.05 (inactive). Besides, the differentiation response in [16] was -8.8% (inactive).
Consider `O=C(NC1CC1)C1CCN(C2CCN(C(=O)Cc3ccc(F)cc3)CC2)CC1`, for which the percent of DMSO control GFP in experiment [1] is 94.6% (inactive). Moreover, the results for the GFP response vs DMSO in [2] and in [4] were 136% (inactive) and 84.7% (inactive), respectively. Moreover, the percent response of DMSO control in [3] is 111% (inactive). Moreover, the GFP response, % of DMSO in [5] was 90.5% (inactive). In experiment [6], this compound gave a double positive events of 38%. In [6], the vesicle binding response is 48% (active). For the same compound, the values for the inhibition in experiment [7], in experiment [11] and in experiment [15] were -3.24% (inactive), 44.4% (inactive) and 8% (inactive), respectively. The superoxide response (% of plate) in experiment [8] is 106% (inactive). In addition, in [9], the aptamer binding inhibition was -7% (inactive). The results for the response in [10] and in [12] were -2.98% (inactive) and -9.52% (inactive), respectively. Also, the binding (% of control) in [13] is 98.3% (inactive). In experiment [14], the efflux inhibition (fraction of control) is 0.27 (inactive). The differentiation response in experiment [16] is 6.55% (inactive).
With `COc1cccc(CN2C(=O)N(C(C)C)C(N(O)C(=O)NC(C)C)C2(C)C)c1OC` (stereo not given), the percent of DMSO control GFP in experiment [1] was 98.2% (inactive). Also, the GFP response vs DMSO in experiment [2] was 103% (inactive); in [4] it was 97.3% (inactive). The percent response of DMSO control in experiment [3] is 115% (inactive). Besides, the GFP response, % of DMSO in [5] was 101% (inactive). The compound also came in with a double positive events in experiment [6] of 67.3%. Moreover, the vesicle binding response in [6] was 216% (inactive). Further, the values for the inhibition in experiment [7], in experiment [11] and in [15] were -11.9% (inactive), -6.77% (inactive) and 26% (inactive), respectively. Also, the superoxide response (% of plate) in [8] was 84.9% (inactive). Also, the aptamer binding inhibition in experiment [9] was -1% (inactive). Besides, the response is -7.26% (inactive) in experiment [10] and -0.84% (inactive) in experiment [12]. For the same compound, the binding (% of control) in [13] was 97.4% (inactive). Besides, the efflux inhibition (fraction of control) in experiment [14] is -0.04 (inactive). Also, the differentiation response in [16] was 7.09% (inactive).
